SMILES strings stand for the structures. ± gives the standard deviation of the averaged measurements.

Common to all, as to conditions: concentration: 10 µM; 24 h
Assay [1] deals with HCC1569. As to the kind of experiment: cell number relative to DMSO (% of DMSO); higher = more cells (less growth inhibition / toxicity). Put shortly: (§1)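 Cells were seeded at 800 per well in 384-well plates with RPMI containing 10% FBS; both HCC1569 and TDF lines were used. Compounds were added at 10 µM for 24 h at 37 °C, in triplicate, before fixation in 3.7% formaldehyde and staining with a rabbit anti-H1.0 antibody, an AlexaFluor 647 secondary and DAPI. H1.0 nuclear intensity or cell number is reported as percent of the plate control using the median of replicates, and HCC1569 values were smoothed for positional effects.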

For assay [2], the system named is TDF. Described as above. Put shortly:
as §1

The subject of assay [3] is TDF. The assay is described as follows: H1.0 immunofluorescence intensity relative to DMSO (% of DMSO); higher = stronger H1.0 induction, active = 120 or more. In short, it runs like this: as §1
The test system of assay [4] is HCC1569. As to the kind of experiment: H1.0 immunofluorescence intensity relative to DMSO (% of DMSO); higher = stronger H1.0 induction, active = 140 or more. In short, it runs like this:
as §1
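For H1.0 immunofluorescence intensity relative to DMSO in this document: TDF is a line of transformed human dermal fibroblasts of mesenchymal origin.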
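For cell number relative to DMSO in this document: TDF denotes transformed human dermal fibroblasts of mesenchymal origin.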

With `CCCCCCCCCCCCCC=CC(O)C(CO)NC(=O)CCCCCCC` (stereo not drawn) [C8 Ceramide], the values for the cell number in assay [1] and in assay [2] were 102 and 99.5, respectively. Besides, the results for the H1.0 immunofluorescence intensity in assay [3] and in assay [4] were 101 (inactive) and 99.8 (inactive), respectively.

For `O=C(O)CNC(=O)C(=O)O` [2-(carboxymethylamino)-2-oxoacetic acid], the cell number in assay [1] was determined as 103; in assay [2], 92.4. Also, the H1.0 immunofluorescence intensity in assay [3] was 93.7 (inactive); in assay [4], 83.7 (inactive).

On to `N[C@@H](Cc1c[nH]c2ccc(O)cc12)C(=O)O` [5-Hydroxy-L-tryptophan], for which the cell number turned out to be 98.1 in assay [1] and 94.8 in assay [2]. Moreover, the H1.0 immunofluorescence intensity in assay [3] was 93 (inactive); in assay [4] it was 116 (inactive).

With `CSc1nc(-c2ccnc(NC(C)c3ccccc3)c2)c(-c2ccc(F)cc2)[nH]1` (stereo not drawn) [p38 MAP Kinase Inhibitor III], the cell number in assay [1] came to 94.8; in assay [2], 107. For the same compound, the figures for the H1.0 immunofluorescence intensity in assay [3] and in assay [4] were 95.2 (inactive) and 113 (inactive), respectively.

In the case of `COc1cc(C)c(C=CC(C)=CC=CC(C)=CC(=O)O)c(C)c1C` [Acitretin], the cell number was 98.5 in assay [1] and 108 in assay [2]. In addition, the H1.0 immunofluorescence intensity was 90.1 (inactive) in assay [3] and 126 (inactive) in assay [4].

Turning to `CCCCCC=CCC=CC=CC=CCC(=O)CCCC(=O)O` [5-Ketoeicosatetraenoic acid], the cell number came to 99.9 in assay [1] and 95.5 in assay [2]. In addition, the H1.0 immunofluorescence intensity in assay [3] is 98.1 (inactive); in assay [4] it was 96.5 (inactive).

With `NC(=NCc1ccccc1)NC(=O)c1nc(Cl)c(N)nc1N` [Benzamil], the cell number in assay [1] and in assay [2] was 99.9 each time. In addition, the H1.0 immunofluorescence intensity is 98.7 (inactive) in assay [3] and 112 (inactive) in assay [4].

Take `CC(CN(C)C)CN1c2ccccc2CCc2ccccc21.O=C(O)C=CC(=O)O` (stereo not drawn) [Trimipramine maleate]: the cell number in assay [1] and in assay [2] was 106 each time. For the same compound, the H1.0 immunofluorescence intensity is 102 (inactive) in assay [3] and 109 (inactive) in assay [4].

For the compound `CCCCCCCCCCCCCCCCCC(=O)NCC(COP(=O)([O-])OCC[N+](C)(C)C)OCC` (racemic) [rac-2-Ethoxy-3-octadecanamido-1-propylphosphocholine], the cell number in assay [1] was determined as 39; in assay [2], 54.4. Further, the values for the H1.0 immunofluorescence intensity in assay [3] and in assay [4] were 183 (active) and 153 (active), respectively.

`CN(C)CCOc1ccc(C(=C(CCCl)c2ccccc2)c2ccccc2)cc1` [Toremifene]: the figures for the cell number in assay [1] and in assay [2] were 97.2 and 104, respectively. Moreover, the figures for the H1.0 immunofluorescence intensity in assay [3] and in assay [4] were 102 (inactive) and 122 (inactive), respectively.

Consider `COc1cc2c(c(OC)c1OC)-c1c(cc3c(c1OC)OCO3)CC(C)C(C)(O)C2OC(=O)c1ccccc1` (stereo not drawn) [Schisantherin A], for which the cell number was 106 in assay [1] and 95 in assay [2]. Further, the H1.0 immunofluorescence intensity is 98.5 (inactive) in assay [3] and 97.7 (inactive) in assay [4].

As to `CCCCCC(=O)C=CC1C(O)CC(=O)C1CC=CCCCC(=O)O` (stereo not drawn) [15-keto-prostaglandin E2], the cell number in assay [1] was determined as 100; in assay [2], 108. The H1.0 immunofluorescence intensity in assay [3] was 89.3 (inactive); in assay [4], 90.9 (inactive).

Consider `NC(=O)N1c2ccccc2C=Cc2ccccc21` [Carbamazepine], for which the cell number in assay [1] worked out at 101 ± 6.6; in assay [2], 111 ± 1.5. In addition, the figures for the H1.0 immunofluorescence intensity in assay [3] and in assay [4] were 92.6 (inactive) and 97 (inactive), respectively.

`C=CCN1CCc2cc(O)c(O)cc2C(c2ccccc2)C1` (racemic): the cell number in assay [1] amounted to 101; in assay [2], 108. Besides, the H1.0 immunofluorescence intensity in assay [3] is 90.9 (inactive); in assay [4], 101 (inactive).

In the case of `CCCCCC=CCC=CC=CC(O)CC=CCCCC(=O)O` (stereo not drawn), the cell number stood at 98.1 in assay [1] and 99.8 in assay [2]. In addition, the H1.0 immunofluorescence intensity was 97.3 (inactive) in assay [3] and 95.8 (inactive) in assay [4].

Regarding `O=C(c1cc2cc(O)ccc2[nH]1)c1cc2cc(O)ccc2[nH]1` [Flt-3 Inhibitor II], the results for the cell number in assay [1] and in assay [2] were 67.1 and 73, respectively. Moreover, the H1.0 immunofluorescence intensity in assay [3] was 99.9 (inactive); in assay [4], 195 (active).

Regarding `CCCCCCCCCCCCCCCC(O)C(N)CO` (racemic) [DL-erythro-Dihydrosphingosine], the cell number worked out at 102 in assay [1] and 87.8 in assay [2]. In addition, the H1.0 immunofluorescence intensity in assay [3] is 108 (inactive); in assay [4] it was 96.9 (inactive).

The record behind these values is the supplement of paper PMC7156485.
